17 compounds from PubChem BioAssay (NCATS) can be followed below.

Assay [1] in a line: qHTS of pediatric cancer cell lines to identify multiple opportunities for drug repurposing: Primary screen for Rh18 cells (AID 1347102). Further: nearly all actives have a fitted effect of over 65% in size. Further: potency means the concentration at half of the fitted maximal effect. In outline: (§1)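 Viability after 48 h compound treatment at 37C, 500-1,000 cells/well, read as ATP luminescence with CellTiter-Glo. Primary screens used 11-point (MIPE, 0.78 nM-46 µM) or 8-point (NPC, 0.59 nM-46 µM) final concentrations; follow-up screens used 11-point dilutions.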
Background: In qHTS, concentration-response curves come from the screen itself.

Assay [2] is described as follows: qHTS of pediatric cancer cell lines to identify multiple opportunities for drug repurposing: Primary screen for RD cells (AID 1347104). Further: nearly all actives have a fitted effect of over 55% in size. Further: potency means the concentration at half of the fitted maximal effect. In outline:
(§2)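 Primary screen of approved and investigational compounds on cells in growth media at 37 degrees C, 5% CO2. MIPE set at 11-point and NPC set at 8-point dilutions; viability scored by ATP-based luminescence at 48 hours.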

Assay [3] can be described thus: qHTS of pediatric cancer cell lines to identify multiple opportunities for drug repurposing: Primary screen for MG 63 (6-TG R) cells (AID 1347105). Further: nearly all actives have a fitted effect of over 50% in size. Further: potency means the concentration at half of the fitted maximal effect. In outline: as §2
Assay [4] can be described thus: qHTS of pediatric cancer cell lines to identify multiple opportunities for drug repurposing: Primary screen for control Hh wild type fibroblast cells (AID 1347106).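 Further: series mostly up to about 46 µM; a drop in luminescence marks cytotoxicity and a rise apparent proliferation; nearly all actives have a fitted effect of over 55% in size.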 Put shortly: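 Cells (500-1,000/well) in growth media were settled 5 h at 37 degrees C, then given compounds for 48 h. Viability was read as CellTiter-Glo luminescence. Primary runs used MIPE at 11 points (0.78 nM-46 µM) and NPC at 8 points (0.59 nM-46 µM); follow-ups used 11 points.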

Assay [5] can be described thus: qHTS of pediatric cancer cell lines to identify multiple opportunities for drug repurposing: Primary screen for Rh41 cells (AID 1347108). Further: nearly all actives have a fitted effect of over 70% in size. Further: potency means the concentration at half of the fitted maximal effect. In outline: as §2
Assay [6] can be described thus: qHTS of pediatric cancer cell lines to identify multiple opportunities for drug repurposing: Primary screen for OHS-50 cells (AID 1347103). Further: nearly all actives have a fitted effect of over 40% in size. Further: potency means the concentration at half of the fitted maximal effect. Put shortly:
(§3)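 Cells (500-1,000/well) rested 5 h, then received compounds for 48 h; metabolically active cells were measured by CellTiter-Glo luminescence. Final concentrations spanned up to 46 µM (MIPE, 11-point) or 0.59 nM-46 µM (NPC, 8-point) in primary screens, 11-point in follow-ups.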

Assay [7] is described as follows: qHTS of pediatric cancer cell lines to identify multiple opportunities for drug repurposing: Primary screen for Rh30 cells (AID 1347107). Further: nearly all actives have a fitted effect of over 75% in size. Further: potency means the concentration at half of the fitted maximal effect. In outline:
as §1

A short description of assay [8]: qHTS of pediatric cancer cell lines to identify multiple opportunities for drug repurposing: Primary screen for BT-12 cells (AID 1347101). Further: nearly all actives have a fitted effect of over 25% in size. Further: potency means the concentration at half of the fitted maximal effect. Put shortly:
as §3

A short description of assay [9]: qHTS of pediatric cancer cell lines to identify multiple opportunities for drug repurposing: Confirmatory screen for NB1643 cells (AID 1347109). Further: nearly all actives have a fitted effect of over 45% in size. Further: potency means the concentration at half of the fitted maximal effect. Put shortly:
as §1

Assay [10] is described as follows: qHTS of pediatric cancer cell lines to identify multiple opportunities for drug repurposing: Confirmatory screen for LAN-5 cells (AID 1347113). Further: nearly all actives have a fitted effect of over 65% in size. Further: potency means the concentration at half of the fitted maximal effect. In outline: as §1
Assay [11] can be described thus: qHTS of pediatric cancer cell lines to identify multiple opportunities for drug repurposing: Confirmatory screen for SJ-GBM2 cells (AID 1347116). Further: potency means the concentration at half of the fitted maximal effect; nearly all actives have a fitted effect of over 60% in size. Put shortly:
(§4)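 Viability measured as metabolically active cells via CellTiter-Glo luminescence following 48 hours of compound exposure, 11-point dilutions in confirmatory testing. 500-1,000 cells/well plated 5 hours before dosing; controls were DMSO and 2.3 µM bortezomib.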

The nature of assay [12]: qHTS of pediatric cancer cell lines to identify multiple opportunities for drug repurposing: Confirmatory screen for BT-37 cells (AID 1347117). Further: nearly all actives have a fitted effect of over 55% in size. Further: potency means the concentration at half of the fitted maximal effect. Put shortly: as §1
Assay [13] can be described thus: qHTS of pediatric cancer cell lines to identify multiple opportunities for drug repurposing: Confirmatory screen for TC32 cells (AID 1347118). Further: nearly all actives have a fitted effect of over 65% in size. Further: potency means the concentration at half of the fitted maximal effect. Put shortly:
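TC32 cells, 500-1,000/well in growth medium, compound-treated 48 h at 37 °C; viability from CellTiter-Glo luminescence. Primary screen: MIPE 11-point (0.78 nM–46 µM final), NPC 8-point (0.59 nM–46 µM final); confirmatory at 11-point dilutions.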

Assay [14] in a line: qHTS of pediatric cancer cell lines to identify multiple opportunities for drug repurposing: Confirmatory screen for U-2 OS cells (AID 1347122). Further: potency means the concentration at half of the fitted maximal effect; nearly all actives have a fitted effect of over 65% in size. Put shortly:
as §1

The nature of assay [15]: qHTS of pediatric cancer cell lines to identify multiple opportunities for drug repurposing: Confirmatory screen for A673 cells (AID 1347110). Put shortly: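 Viability was read as ATP luminescence (CellTiter-Glo) after 48 h of compound exposure at 37 C in A673 cells seeded at 500-1,000/well. Titrations reached 46 uM final, with 11 points in the confirmatory screen. Concentration-response curves were fitted directly.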

Assay [16] is described as follows: qHTS of pediatric cancer cell lines to identify multiple opportunities for drug repurposing: Confirmatory screen for SK-N-MC cells (AID 1347111).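 Further: cells exposed to compound for 48 h before the readout; nearly all actives have a fitted effect of over 70% in size.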 Further: potency means the concentration at half of the fitted maximal effect. In outline:
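SK-N-MC cells at 500-1,000 cells/well in growth media were pre-incubated 5 h, then exposed to compounds at 11-point dilutions for 48 h at 37 degrees C, 5% CO2. Viability was read as CellTiter-Glo luminescence.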

The nature of assay [17]: qHTS of pediatric cancer cell lines to identify multiple opportunities for drug repurposing: Confirmatory screen for BT-12 cells (AID 1347112). Further: nearly all actives have a fitted effect of over 55% in size. Further: potency means the concentration at half of the fitted maximal effect. In outline:
as §1

Assay [18] can be described thus: qHTS of pediatric cancer cell lines to identify multiple opportunities for drug repurposing: Confirmatory screen for control Hh wild type fibroblast cells (AID 1347121). Further: nearly all actives have a fitted effect of over 70% in size. Put shortly: as §1
A short description of assay [19]: qHTS of pediatric cancer cell lines to identify multiple opportunities for drug repurposing: Confirmatory screen for DAOY cells (AID 1347114). In outline: as §4

The structures appear in SMILES notation. Results filed as inconclusive are left out. Activity calls are given as the source filed them. The call rests on the fitted dose curve; in most records, active means well fitted curve in the direction sought with a large enough effect; inconclusive means small, poorly fitted or top-dose-only effect, or another doubt; inactive means no such curve, though single readings can be large; an effect the other way counts as inactive or inconclusive.

In the case of `NC(=O)c1cccc(-c2cc(Nc3ccc(OC(F)(F)F)cc3)ncn2)c1`, the Potency result in [1], in assay [2], in [3], in [4] and in assay [5] was “inactive” each time.

`CC=CC(=O)N(CC)c1ccccc1C`: the Potency entry in assay [1], in assay [6], in [3], in assay [4], in assay [7] and in [5] was “inactive” each time.

`NC(=O)c1cnc(-c2ccc(C3(N)CCC3)cc2)c(-c2ccccc2)c1`: the Potency result in [1], in assay [4] and in [7] was “inactive” throughout. For the same compound, the Potency in assay [6] is 2.73 µM (active).

Regarding `CC1(C)CCC2=C(O1)c1ccccc1C(=O)C2=O`, the Potency is 30.6 µM (active) in assay [8]; 33.2 µM (active) in assay [2]; 23.5 µM (active) in assay [7]; 18.7 µM (active) in [5]; 23.3 µM (active) in assay [9]; 9.27 µM (active) in assay [10]. For the same compound, the Potency in assay [11] is 1.31 µM (active); in assay [12] it was 23.3 µM (active); in assay [13], 23.3 µM (active); in assay [14], 23.3 µM (active). Also, the Potency entry in assay [4] was “inactive”.

For `CO[C@H]1C[C@@H]2CC[C@@H](C)[C@@](O)(O2)C(=O)C(=O)N2CCCC[C@@H]2C(=O)O[C@H]([C@@H](C)C[C@@H]2CC[C@H](O)[C@H](OC)C2)CC(=O)[C@H](C)C=C(C)[C@@H](O)[C@@H](OC)C(=O)[C@H](C)C[C@H](C)C=CC=CC=C1C`, the Potency in assay [8] is 9.68 µM (active). The Potency entry in [2], in [3], in assay [4] and in assay [7] was “inactive” throughout.

On to `Nc1nc(F)nc2c1ncn2[C@@H]1O[C@H](COP(=O)(O)O)[C@@H](O)[C@H]1O`, for which the Potency entry in assay [1] and in assay [5] was “inactive” each time. The Potency in assay [6] was 0.485 µM (active); in assay [3], 0.469 µM (active).

For `O=C(NCc1ccccc1)c1csc(Nc2ccncn2)n1`, the Potency in assay [8] is 19.3 µM (active); in [2] it was 29.6 µM (active); in assay [3] it was 23.5 µM (active); in assay [5], 9.35 µM (active).

Consider `CN(C[C@@H]1COCCO1)S(=O)(=O)Nc1ccc2ccc3ncc(-c4cnn(C)c4)cc3c(=O)c2c1`, for which the Potency is 14.8 µM (active) in assay [1] and 1.22 µM (active) in assay [6]. The Potency result in assay [3], in [4] and in [7] was “inactive” throughout.

Turning to `C[C@H](NC(=O)C(=O)Nc1ccccc1C(C)(C)C)C(=O)N[C@@H](CC(=O)O)C(=O)COc1c(F)c(F)cc(F)c1F`, the Potency entry in assay [1], in assay [6], in assay [4] and in assay [7] was “inactive” in each case. Moreover, in assay [3], the Potency was 14.8 µM (active).

Consider `CC(C)(C)Cn1c(N)nc2ccc(-c3[nH]c(C(C)(C)C)nc3-c3ccc(F)cc3)nc21`, for which the Potency in [8] is 27.3 µM (active); in [6], 30.6 µM (active); in assay [2], 20.9 µM (active); in assay [7], 20.9 µM (active); in assay [5], 18.7 µM (active). In addition, in assay [4], the Potency entry was “inactive”.

With `NS(=O)(=O)c1ccc(NC2=CC(=O)c3ccccc3C2=O)cc1`, the Potency in [8] was 1.09 µM (active). Further, the Potency entry in assay [6], in assay [3], in assay [4], in assay [7] and in assay [5] was “inactive” in each case.

On to `COc1ccccc1N1CCN(CCCNc2cc(=O)n(C)c(=O)n2C)CC1`, for which the Potency result in assay [8], in assay [6], in assay [2], in [3], in assay [4] and in assay [7] was “inactive” each time. Besides, the Potency entry in [5] was “inactive”.

For the compound `CC(=O)Oc1cc2c(s1)CCN(C(C(=O)C1CC1)c1ccccc1F)C2` (stereo not drawn), the Potency in assay [8] was 3.06 µM (active); in assay [6], 1.37 µM (active); in assay [15] it was 1.04 µM (active); in assay [11], 4.14 µM (active). Moreover, the Potency result in assay [2], in assay [4], in assay [7], in [9], in assay [16] and in assay [17] was “inactive” each time. Further, the Potency result in assay [10], in assay [12], in assay [13] and in [18] was “inactive” in each case.

Turning to `COc1ccc(C2Sc3ccccc3N(CCN(C)C)C(=O)C2OC(C)=O)cc1` (stereo not drawn), the Potency result in assay [8], in assay [6], in assay [2], in [3], in [4] and in [7] was “inactive” each time. For the same compound, the Potency result in assay [5] is “inactive”.

Regarding `Cc1cccc(Nc2nc(-c3ccncc3)cs2)c1`, the Potency entry in assay [1], in assay [3], in assay [4] and in [7] was “inactive” each time. In addition, in [6], the Potency was 21.7 µM (active).

For `O=c1cc(-c2ccccc2)oc2cc(O)cc(O)c12`, the Potency result in assay [8], in [6], in [2], in assay [3], in [4] and in [7] was “inactive” in each case.

For the compound `O=C(NCc1ccncc1)C12C[C@H]3C[C@@H](C1)CC(c1ccc(Cl)cc1)(C3)C2`, the Potency entry in [1], in [4] and in assay [18] was “inactive” throughout. Also, the Potency in assay [6] is 19.3 µM (active); in assay [2] it was 10.5 µM (active); in assay [5], 23.5 µM (active); in assay [15], 9.27 µM (active); in assay [16], 9.27 µM (active); in [17], 26.1 µM (active). Besides, the Potency in [19] is 13.1 µM (active); in assay [12], 20.8 µM (active); in assay [13] it was 9.27 µM (active); in assay [14] it was 26.1 µM (active).
